# Test results as given in PubChem BioAssay (NCATS).
# Records with an inconclusive call do not appear. Where a call stands in place of a potency, no number is given. Calls of active or inactive are those of the source. Calls follow the shape of the dose curve; as a rule, active = well fitted cell-killing curve with a large enough effect; inconclusive = small, poorly fitted or top-dose-only effect, or effect the other way; inactive = no such curve, though single readings can be large or run the other way.
# Experiment: Quantitative High-Throughput drug screen in 47 multiple myeloma cell lines against the NCATS MIPE library collection: KMS11_JCRBsus cell viability assay (AID 1919873); also: nearly all actives have a fitted effect of over 50% in size
# Settings: KMS11 myeloma viability, CellTiter-Glo ATP luminescence, 48 h; series mostly up to 45.8 µM
# Summary of the method: (§1)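 Cells were exposed to library compounds for 48 hours, after which ATP was measured by CellTiter-Glo. Signal was taken as median relative luminescence units.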
# Potency is read from the fitted curve at half-maximal effect.
row,Compound,Potency
1,Cc1ccc(S(=O)(=O)NC(=O)NN2CC3CCCC3C2)cc1 (stereo unspecified),16.6 µM (active)
2,Cc1cc(O)c2c(c1)C(=O)c1cc(O)cc(O)c1C2=O,inactive
3,Nc1ncn([C@H]2C[C@H](O)[C@@H](CO)O2)c(=O)n1,0.59 µM (active)
4,O=c1c(O)c(-c2ccc(O)cc2O)oc2cc(O)cc(O)c12,inactive
5,CN(C)[C@@H](CCOc1cccc2ccccc12)c1ccccc1,23.5 µM (active)
6,O=C(CS(=O)Cc1ccco1)NCC=CCOc1cc(CN2CCCCC2)ccn1 (stereo unspecified),inactive
7,C=CCc1cc(OC)c(O)c(C(=O)NCCO)c1,inactive
8,COCCCOc1ccnc(CS(=O)c2nc3ccccc3[nH]2)c1C (stereo unspecified),inactive
9,O=C(NOCC1CC1)c1ccc(F)c(F)c1Nc1ccc(I)cc1Cl,20.9 µM (active)

# Experiment: Quantitative High-Throughput drug screen in 47 multiple myeloma cell lines against the NCATS MIPE library collection: KMS28BM_JCRB cell viability assay (AID 1919874); also: nearly all actives have a fitted effect of over 35% in size
# Settings: CellTiter-Glo ATP, 48 h; series mostly up to 45.8 µM
# Summary of the method: as §1
row,Compound,Potency
1,CN1CCC(=C2c3ccccc3CCc3sccc32)CC1,10.5 µM (active)
2,CNC[C@@H](O)[C@@H](O)[C@H](O)[C@H](O)CO,inactive
3,NCCCCNCCCN,inactive
4,Nc1cccc2c1CN(C1CCC(=O)NC1=O)C2=O (stereo unspecified),inactive
5,Cc1ccc(S(=O)(=O)NC(=O)NN2CC3CCCC3C2)cc1 (stereo unspecified),18.7 µM (active)
6,Clc1ccc(C(Cn2ccnc2)OCc2ccc(Sc3ccccc3)cc2)c(Cl)c1 (stereo unspecified),20.9 µM (active)
7,Cc1ccc(Nc2nccc(N(C)c3ccc4c(C)n(C)nc4c3)n2)cc1S(N)(=O)=O,inactive
8,N=C(N)c1ccc2cc(OC(=O)c3ccc(N=C(N)N)cc3)ccc2c1,5.9 µM (active)
9,Cc1cc(O)c2c(c1)C(=O)c1cc(O)cc(O)c1C2=O,inactive
10,CC1(C)C(=O)N(CCN2CCC(C(=O)c3ccc(F)cc3)CC2)c2ccccc21,18.7 µM (active)
11,Nc1ncn([C@H]2C[C@H](O)[C@@H](CO)O2)c(=O)n1,inactive
12,CCCCCCCCCCCCCCCCCCCCCCO,inactive
13,Cc1nccn1CC1CCc2c(c3ccccc3n2C)C1=O (stereo unspecified),2.64 µM (active)
14,Cc1ccc(NC(=O)c2ccc(CN3CCN(C)CC3)cc2)cc1Nc1nccc(-c2cccnc2)n1,inactive
15,O=c1c(O)c(-c2ccc(O)cc2O)oc2cc(O)cc(O)c12,inactive
16,CC1(C)NC(=O)N(c2ccc([N+](=O)[O-])c(C(F)(F)F)c2)C1=O,inactive

row,Compound,Potency
1,O=C(NCCO[N+](=O)[O-])c1cccnc1,inactive
2,Cc1c(OCC(F)(F)F)ccnc1CS(=O)c1nc2ccccc2[nH]1 (stereo unspecified),inactive
3,Cc1cc2cc3c(C)cc(=O)oc3c(C)c2o1,inactive
4,Cc1cccc(C#Cc2ccccc2)n1,inactive
5,CN(C)[C@@H](CCOc1cccc2ccccc12)c1ccccc1,18.7 µM (active)
6,Cc1ccc(C(=O)c2cc(O)c(O)c([N+](=O)[O-])c2)cc1,inactive
7,O=C1CCc2ccc(OCCCCN3CCN(c4cccc(Cl)c4Cl)CC3)cc2N1,inactive
8,S=c1nc[nH]c2nc[nH]c12,1.18 µM (active)
9,CC(=O)NC[C@H]1CN(c2ccc(N3CCOCC3)c(F)c2)C(=O)O1,inactive
10,O=C(CS(=O)Cc1ccco1)NCC=CCOc1cc(CN2CCCCC2)ccn1 (stereo unspecified),inactive
11,COc1cc(C(C)=O)ccc1OCCCN1CCC(c2noc3cc(F)ccc23)CC1,5.9 µM (active)
12,C=CCc1cc(OC)c(O)c(C(=O)NCCO)c1,inactive
13,O=C(CCc1ccc(O)cc1)c1c(O)cc(O)cc1O,inactive
14,COCCCOc1ccnc(CS(=O)c2nc3ccccc3[nH]2)c1C (stereo unspecified),inactive
15,O=C(NOCC1CC1)c1ccc(F)c(F)c1Nc1ccc(I)cc1Cl,26.4 µM (active)
16,COc1ccc2cc([C@H](C)C(=O)O)ccc2c1,inactive
